High-throughput results deposited in PubChem BioAssay by National Center for Advancing Translational Sciences (NCATS).
Compounds with a hit are over-represented: about 21% of the library has one in this group of screens.
Cycloheximide cs – Cycloheximide Counterscreen for Small Molecule Inhibitors of Shiga Toxin; max response, %; cell reporter, cycloheximide protein synthesis inhibition counterscreen; AID 2314, 2010; 300,000 tested, 12% active; in the data active means max response mostly above about 13%, no sharp cut-off; inactive means mostly below about 14%; further: read at 38.3 µM for the half of the compounds with a filed dose; 0% is about no effect
Shiga inhibitor – A qHTS for Small Molecule Inhibitors of Shiga Toxin. inhibition, % at 38.7 µM. 290,000 tested, 9.2% active. AID 2315, 2010. Vero cells, Shiga toxin protein synthesis inhibition reporter; in the data active means inhibition mostly above about 28%, no sharp cut-off; inactive means mostly below about 43%; further: 0% is about no effect
Pf growth 96h – Primary qHTS for delayed death inhibitors of the malarial parasite plastid, 96 hour incubation. P. falciparum luciferase reporter growth, 96 h. Potency, µM (titrated, usually from 28.7 µM), for the others: at the top dose activity change, negative = inhibition, usual class: inhibitors. 320,000 tested, 6.9% active. AID 504834, 2011; further: potency means the concentration at half of the fitted maximal effect; on the % scale 0 is the no-effect control and ±100 the full control effect
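Parasite growth measured via integrated firefly luciferase reporter in P. falciparum. Infected erythrocytes at 2% hematocrit, 0.05% parasitemia final were treated 96 hours at 37 C under 5% CO2, and luminescence was read.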
Pf growth 48h – Primary qHTS for delayed death inhibitors of the malarial parasite plastid, 48 hour incubation | P. falciparum luciferase growth in erythrocytes, 48 h | Potency, µM (titrated, usually from 28.7 µM), without a hit: at the highest dose activity change, negative = inhibition, hits mostly inhibitors | 310,000 tested, 5.9% active | AID 504832, 2011; further: potency means the concentration at half of the fitted maximal effect; on the % scale 0 is the no-effect control and ±100 the full control effect
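Luciferase-expressing parasites in RBCs, 2% Hct / 0.1% parasitemia final; RPMI 1640 + 0.5% Albumax; 37 C, 5% CO2, one generation; luminescence read-out, lower signal = inhibition.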
NS1 inh – qHTS Assay for Inhibitors of Influenza NS1 Protein Function | Potency, µM (top dose mostly 46.1 µM), without a hit: at the top dose activity, positive = more growth | 270,000 tested, 0.4% active | AID 2326, 2010; calls by dose curve; further: potency means the concentration at half of the fitted maximal effect; actives are rising curves; nearly all actives have a fitted effect of over 50% in size
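S. cerevisiae expressing influenza A NS1, grown in glucose, washed, then diluted 1:100 into pH 6.0 -URA galactose medium with 23 nl compound. Growth recovery read as OD600; NS1-free strain serves as control.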
Numbers without * were called inactive; [ ] = another dose, or the depositor's remark. Unless noted, the call rests on the fitted dose curve; in most records, active means well fitted inhibition curve with a large enough effect; inconclusive means small, poorly fitted or top-dose-only effect, or another doubt; inactive means no such curve, though single readings can be large or run the other way.

`COc1ccc(C(=S)N2CCCC2)cc1` gave Cycloheximide cs 4, Shiga inhibitor 23, Pf growth 96h 1%, Pf growth 48h 4% and NS1 inh 12%.
`CC(NC(=O)c1cn(C)c2ccc(S(=O)(=O)N3CCCC3)cc2c1=O)c1ccccc1` (stereo unspecified) gave Cycloheximide cs -3, Shiga inhibitor -10, Pf growth 96h 12µM*, Pf growth 48h 12µM* and NS1 inh 18%.
Screening COc1ccccc1OCC(=O)NC1CCCCCC1 returned Cycloheximide cs 22*, Shiga inhibitor 42*, Pf growth 96h inconclusive, Pf growth 48h 0% and NS1 inh -45%.
Screening O=C(Nc1cccs1)Nc1cccnc1Cl returned Cycloheximide cs 60*, Shiga inhibitor 59*, Pf growth 96h 311%, Pf growth 48h 14% and NS1 inh -3%.
Screening O=C(CCNC(=O)c1ccc(Cl)cc1)NCC(c1ccco1)N1CCCCC1 (stereo unspecified) returned Pf growth 96h 4.7µM* and Pf growth 48h inconclusive.
For COc1cc(C(C(=O)NC2CCCC2)N(C(=O)c2snc(C(N)=O)c2N)C2CCCC2)cc(OC)c1OC (stereo unspecified) the results were Cycloheximide cs -6, Shiga inhibitor -1, Pf growth 96h inconclusive, Pf growth 48h inconclusive and NS1 inh -4%.
Screening CCOc1ccc(CCNC(=O)c2cccs2)cc1OCC returned Cycloheximide cs -2, Shiga inhibitor 1, Pf growth 96h 17%, Pf growth 48h inconclusive and NS1 inh -18%.
`Cc1ccc(-c2nnc(SCC(=O)N3CCCC3)o2)cc1C` gave Cycloheximide cs 36*, Shiga inhibitor 72*, Pf growth 96h 214%, Pf growth 48h 11% and NS1 inh -62%.
COc1ccc(-c2nc(S(=O)(=O)c3ccc(C)cc3)c(N3CCCC3)o2)cc1 was read as Cycloheximide cs -1, Shiga inhibitor -4, Pf growth 96h inconclusive, Pf growth 48h 21% and NS1 inh -14%.
Screening COCCCC1CCN(C(=O)CCc2nnc(CCCCc3ccccc3)o2)CC1 returned Cycloheximide cs 7, Shiga inhibitor 28, Pf growth 96h inconclusive, Pf growth 48h inconclusive and NS1 inh 5%.
O=C(CO/N=C/c1ccccc1Cl)N1CCCc2ccccc21 was read as Cycloheximide cs 0, Shiga inhibitor 18, Pf growth 96h inconclusive, Pf growth 48h -21% and NS1 inh -23%.
For CCN(Cc1ccccc1)C(=O)CCNS(=O)(=O)c1cc(Br)cnc1N the results were Cycloheximide cs 6, Shiga inhibitor -4, Pf growth 96h 37%, Pf growth 48h 13µM* and NS1 inh 2%.
For CCOC(=O)C1=C(Cc2ccc(C)cc2)C(=O)c2ccccc2C1=O the results were Cycloheximide cs 19*, Shiga inhibitor 10, Pf growth 96h 2.3µM* and NS1 inh -190%.
For O=C(C[n+]1ccsc1)c1ccccc1 the results were Cycloheximide cs 7, Shiga inhibitor 13, Pf growth 96h 2%, Pf growth 48h -7% and NS1 inh 17%.
`Cc1onc(-c2ccccc2Cl)c1C(=O)Nc1nc2ccc(S(C)(=O)=O)cc2s1` gave Cycloheximide cs -2, Shiga inhibitor 3, Pf growth 96h 60%, Pf growth 48h -27% and NS1 inh 4%.
For Cc1ccccc1N(C(=O)Cn1nnc(-c2cccs2)n1)C(C(=O)NCCC(C)C)c1ccco1 (stereo unspecified) the results were Cycloheximide cs 9, Shiga inhibitor -12, Pf growth 96h inconclusive, Pf growth 48h inconclusive and NS1 inh 23%.
COc1ccccc1NC(=O)CCNS(=O)(=O)c1ccc2c(c1)CCN2C(C)=O was read as Cycloheximide cs -2, Shiga inhibitor -1, Pf growth 96h inconclusive, Pf growth 48h -1% and NS1 inh 4%.
Cc1nc2cc(NCc3cc([N+](=O)[O-])ccc3O)ccc2n1Cc1ccccc1 was read as Cycloheximide cs 2, Shiga inhibitor 33, Pf growth 96h 322% and Pf growth 48h inconclusive.
C/C(=N\NC(=O)c1ccccc1)c1ccc(NC(=O)c2cccs2)cc1 was read as Cycloheximide cs 23*, Shiga inhibitor 106*, Pf growth 96h 99%, Pf growth 48h 103% and NS1 inh -15%.
`CCOC(=O)c1sc(Nc2ccc(OCC)cc2)nc1C` gave Cycloheximide cs 16, Shiga inhibitor 35, Pf growth 96h 4%, Pf growth 48h -18% and NS1 inh 0%.
For O=c1cnc2ccccc2n1Cc1ccc(Br)cc1 the results were Cycloheximide cs 18*, Shiga inhibitor 56*, Pf growth 96h 18%, Pf growth 48h 27% and NS1 inh 0%.
Screening Cc1cc(C)cc(NC(=O)CSc2nc3nc(C)cc(C)c3c(=O)[nH]2)c1 returned Pf growth 96h -7% and Pf growth 48h 5%.
O=C1CN(c2ccccc2)C(=S)N1C(=O)c1ccc(Br)cc1 was read as Cycloheximide cs 43*, Shiga inhibitor 96*, Pf growth 96h inconclusive, Pf growth 48h 154% and NS1 inh -6%.
For O=C(Nc1ccc(F)cc1)Nc1ccc(S(=O)(=O)N2CCCC2)cc1 the results were Pf growth 96h 7.4µM* and Pf growth 48h 13µM*.
For CCC(C)NC(=O)COc1ccc(OCc2ccccc2)cc1 (stereo unspecified) the results were Cycloheximide cs 12*, Shiga inhibitor -8, Pf growth 96h -4% and Pf growth 48h 20%.
`N#Cc1ccsc1NC(=O)COC(=O)c1cc2ccccc2cc1O` gave Cycloheximide cs 31*, Shiga inhibitor 84*, Pf growth 96h 42%, Pf growth 48h 64% and NS1 inh 17%.
`O=[N+]([O-])c1cc(C(F)(F)F)ccc1NCCNC(=S)Nc1ccc(Cl)cc1` gave Cycloheximide cs 15, Shiga inhibitor 10, Pf growth 96h inconclusive, Pf growth 48h inconclusive and NS1 inh -76%.
N=c1c2c(-c3ccccc3)c(-c3ccccc3)oc2ncn1CCCN1CCOCC1 was read as Cycloheximide cs -6, Shiga inhibitor -9, Pf growth 96h 12µM*, Pf growth 48h 13µM* and NS1 inh -18%.
Screening CCOC(=O)[C@H]1[C@H]2COc3ccc(Br)cc3[C@@H]2N2C(=O)CN(Cc3ccc(OC)cc3)C(=O)[C@@]12C returned Pf growth 96h inconclusive and Pf growth 48h 7.4µM*.
`NC(=O)c1cc(NC(=O)CCCc2nc3ccccc3s2)cc(C(N)=O)c1` gave Cycloheximide cs 1, Shiga inhibitor -1, Pf growth 96h 0%, Pf growth 48h -7% and NS1 inh 2%.
Screening CC1(C)Oc2ccc(C(=O)N3CCCC3)cc2N(CC(=O)NCc2ccccc2)C1=O returned Cycloheximide cs -1, Shiga inhibitor 12, Pf growth 96h -7%, Pf growth 48h -5% and NS1 inh 4%.
For CCOC(=O)C1=C(COC(=O)[C@H](C)NS(=O)(=O)c2ccc(NC(C)=O)cc2)NC(=O)NC1C (stereo partly specified) the results were Pf growth 96h 5% and Pf growth 48h 5%.
